# Source: PubChem BioAssay AID624246 (National Center for Advancing Translational Sciences (NCATS), 2012)
# Screen size: about 370,000 compounds; about 100 (0.027%) were called active. Calls follow the shape of the dose curve; as a rule, active = well fitted inhibition curve with a large enough effect in the polarisation, with a control signal flat; inconclusive = small, poorly fitted or top-dose-only effect, or effect the other way, or a change in a side signal; inactive = no such curve, though single readings can be large or run the other way; the % refers to the polarisation. Shown is part of a subset that was picked to be rich in actives. Entries that show only a call come without a potency.
# Target: Transcriptional regulator ERG (Homo sapiens) (UniProt P11308)
# Assay: qHTS for Small Molecule Inhibitors of the ERG Ets/DNA interaction
# Conditions: fluorescence polarization, His-ERG Ets domain / labelled DNA; series mostly up to 76.9 µM
# From the text: The Ets family of proteins is a family of ~30 conserved transcription factors defined by the presence of an ~85 amino acid domain referred to as the Ets domain, which mediates sequence-specific DNA binding to a core DNA element GGAA/T.The Ets family member ERG has been linked to several neoplasms. […] More extensive studies of the effects of over-expression of ERG in prostate cells have recently been carried out and have shown that over-expression of ERG results in increased invasion. […] We will carry out a high throughout screen to identify inhibitors of the interaction between ERG and DNA using a fluorescence polarization (FP) assay with a His-tagged ERG Ets domain and fluorescently-labeled DNA probes to develop small molecule inhibitors of this interaction as probes to test this hypothesis and lay the groundwork for the development of targeted therapies against ERG. NIH Molecular Libraries Probe Production Network [MLPCN] NIH Chemical Genomics Center [NCGC] Grant: NS066464 PI Name: John Bushweller, University of Virgina
# 1.5 ul of protein solution (1 uM ERG domain in 300mM KCl, 50mM Tris-HCl, 1mM EDTA, 1mM DTT, pH 7.5); 20 nl Control plate and compound library plate; 1.5 ul mixture of 5 nM Fluorescein-DNA and 100nM Texas-615-DNA solution in same buffer as above solution; measure fluorescence polarization sequentially for fluorescein (Excitation = 480 nm, Emission = 535s, 535p nm) and Texas red (Excitation = 555 nm, Emission = 632s, 632p nm).
# Potency is read from the fitted curve at half-maximal effect.
# Chain of Transcriptional regulator ERG (Homo sapiens) (P11308 whole entry, looked up): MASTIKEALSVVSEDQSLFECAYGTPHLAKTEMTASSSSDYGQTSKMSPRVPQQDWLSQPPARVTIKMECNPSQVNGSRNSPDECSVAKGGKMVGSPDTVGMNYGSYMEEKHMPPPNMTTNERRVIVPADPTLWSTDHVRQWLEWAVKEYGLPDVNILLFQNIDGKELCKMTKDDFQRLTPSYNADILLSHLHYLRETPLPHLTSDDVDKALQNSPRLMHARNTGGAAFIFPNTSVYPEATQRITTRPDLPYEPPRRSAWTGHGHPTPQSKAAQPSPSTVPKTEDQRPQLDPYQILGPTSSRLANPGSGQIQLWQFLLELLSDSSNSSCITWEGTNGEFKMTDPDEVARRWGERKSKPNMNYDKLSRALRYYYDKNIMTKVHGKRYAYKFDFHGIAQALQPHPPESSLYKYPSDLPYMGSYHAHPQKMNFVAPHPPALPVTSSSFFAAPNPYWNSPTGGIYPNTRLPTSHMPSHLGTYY
row,Structure (SMILES),Potency
1,Cc1ccc(-n2ncc(C(=O)N(C)Cc3ccccc3)c2-n2cccc2)cc1,inactive
2,O=C(CNC(=O)c1ccco1)OCC(=O)c1ccccc1,inactive
3,COc1ccccc1CN1CCC(CNC(=O)c2cnn(-c3ccccc3Cl)c2C2CCN(C(=O)OC(C)(C)C)CC2)CC1,inactive
4,CC(=O)c1c(C)n(S(=O)(=O)c2ccc(Cl)cc2)c2ccc(NS(=O)(=O)c3ccc(Cl)cc3)cc12,inactive
5,COc1ccc(NC(C)=O)cc1NC(=O)CN1CCN(c2ccc(F)cc2)CC1,inactive
6,COc1ccc(Br)cc1C1CC(=O)Nc2c1c(C)nn2-c1nc(C)cc(C)n1 (stereo not given),inactive
7,CSc1ncc(Cl)c(C(=O)Nc2ccc(S(=O)(=O)N3CCCC(C)C3)cc2)n1 (stereo not given),inactive
8,Cc1cc(C)cc(OCC(=O)Nc2ccc(N3CCOCC3)cc2N2CCOCC2)c1,28.2 µM (active)
9,Cc1ccccc1-c1nc(CS(=O)(=O)CC(=O)Nc2cc(Cl)cc(Cl)c2)c(C)o1,inactive
10,CCOc1ccc(OCC)c(NC(=O)CN(c2ccc(C)cc2)S(=O)(=O)c2c(C)n[nH]c2C)c1,inactive
11,Cc1nn(-c2ccc(N3CCCCC3)nn2)c(C)c1CCC(=O)NCc1ccccc1F,inactive
12,CN(C(=O)c1ccc2c(c1)N(Cc1cccc(Cl)c1)C(=O)c1ccccc1S2=O)C1CCCCC1 (stereo not given),inactive
13,CCc1ccc(NS(=O)(=O)c2ccc3[nH]cc(C(=O)NCCc4cccc(C)c4)c(=O)c3c2)cc1,inactive
14,COc1cccc2cc(/C(C)=N/NC(=O)c3ccco3)oc12,inactive
15,Cc1ccc(C)c(CNC(=O)c2cc3ccccn3n2)c1,inactive
16,COc1ccc(NC(=O)CCCc2nnc3n(CCC(C)C)c(=O)c4sccc4n23)c(OC)c1,inactive
17,Cc1ccc(C)c(Oc2c(C(F)(F)F)oc3c(CN4CCN(C)CC4)c(O)ccc3c2=O)c1,inactive
18,CCCN1C(=O)C(O)(CC(=O)c2ccc(CC)cc2)c2cc(Br)ccc21 (stereo not given),inactive
19,CCCn1c2ccccc2c2cnn(CC(=O)N(C)c3ccccc3CC)c(=O)c21,inactive
20,Cc1oc(-c2ccccc2F)nc1CN1CCC(C(=O)NCCc2ccc(Cl)cc2)CC1,inactive

row,Structure (SMILES),Potency
1,Cc1ccccc1OCCSc1nc2ccc(NC(=O)c3ccco3)cc2s1,inactive
2,O=C1CN(C(=O)Nc2ccccc2C(F)(F)F)C(c2ccccc2)c2c(sc3c2CCCC3)N1 (stereo not given),inactive
3,CC(C)c1ccc(NC(=O)CN(C)S(=O)(=O)c2ccc3c(c2)c(=O)n(C)c(=O)n3C)cc1,inactive
4,CCc1ccc(S(=O)(=O)c2nnn3c2nc(N2CCN(CC)CC2)c2sccc23)cc1,inactive
5,CCOC(=O)c1cccc(NC(=O)C(Cc2ccccc2)NS(=O)(=O)c2cccc3nsnc23)c1 (stereo not given),inactive
6,COc1cccc(-c2nc(CS(=O)(=O)CC(=O)N3CCN(c4cc(C)ccc4C)CC3)c(C)o2)c1,inactive
7,Cc1cc(C(=O)COC(=O)CNC(=O)c2ccc(F)cc2)c(C)n1Cc1ccco1,inactive
8,Cc1cccc(C(=O)Nc2ccc(S(=O)(=O)N3CCCCC3c3cccnc3)cc2)c1 (stereo not given),inactive
9,O=C(Nc1ccc2nc(SCCOc3ccccc3Cl)sc2c1)c1ccco1,inactive
10,Cc1ccccc1-c1nc2scc(CCNC(=O)C(=O)Nc3ccc(F)cc3F)n2n1,inactive
11,CCOc1cccc(CC(=O)N2CCc3c([nH]c4ccccc34)C2c2ccc(F)cc2)c1OCC (stereo not given),inactive
12,Cc1ccc(NC(=O)c2nc(S(=O)(=O)Cc3cccc(C)c3)ncc2Cl)cc1,inactive
13,CCC1(C)CC(=O)c2c(ccc3oc(C(=O)Nc4ccc(C(C)=O)cc4)c(C)c23)O1 (stereo not given),inactive
14,COC(=O)c1ccc(NC(=O)c2cnn(-c3ccc(Cl)cc3)c2C2CCN(C(=O)OC(C)(C)C)CC2)cc1,inactive
15,CC(=O)c1nn(-c2ccc(OC(F)(F)F)cc2)nc1Nc1ccccc1,inactive
16,COc1ccc(C)cc1NC(=O)COCc1cc(-c2cccs2)on1,inactive
17,COCCn1c(C)cc(C(=O)COC(=O)CNC(=O)c2ccco2)c1C,7.94 µM (active)
18,COc1ccc(-c2nc(CN3CCC(C(=O)NCCN(CC(C)C)CC(C)C)CC3)c(C)o2)cc1OC,inactive
19,COc1ccccc1NC(=O)CN1C(=O)c2ccccc2Sc2ccc(C(=O)N3CCCC3)cc21,inactive
20,CCc1ccccc1N(C)C(=O)C1CCCN(c2ncnc3onc(-c4ccc(F)cc4)c23)C1 (stereo not given),inactive

row,Structure (SMILES),Potency
1,Cc1ccc(-c2cc(C(F)(F)F)c(C#N)c(SCC(=O)Nc3ccccc3)n2)cc1,inactive
2,Cc1ccc(CNC(=O)CSc2c3c(nc4cc(Cl)ccc24)CCCC3)cc1,inactive
3,C/C(CC(=O)NC(C)(C)C)=N\NC(=O)c1ccco1,inactive
4,O=C(Nc1ccccc1F)C(c1ccccc1)N1Cc2ccccc2C1=O (stereo not given),inactive
5,Cc1cc(C)c(NC(=O)CN2C(=O)c3cccnc3Oc3ccc(Cl)cc32)c(C)c1,inactive
6,COc1ccc(CCNC(=O)c2ccc(-n3c(C)cc4c3CCCC4)cc2)cc1OC,inactive
7,CC(=O)Nc1ccc(NC(=O)CCCc2nc(-c3ccc(C(C)(C)C)cc3)no2)cc1,inactive
8,CCc1nc(-c2cc(S(=O)(=O)N3CCN(c4ccc(OC)cc4)CC3)ccc2OC)no1,inactive
9,COc1ccccc1CNC(=O)CCCn1c(=O)c2ccccc2n(CC(=O)Nc2ccc(C)cc2Cl)c1=O,inactive
10,O=C(CSc1oc(-c2ccco2)nc1S(=O)(=O)c1ccccc1)c1ccc(Cl)cc1,inactive
11,O=C(NCc1ccccc1Cl)C1=Cc2cc(Br)ccc2OC1,inactive
12,CCOc1cccc(C(=O)Nc2nnc(S(=O)(=O)N(C)c3ccc(C)cc3)s2)c1,inactive
13,O=C(NCCc1ccc(Cl)cc1)c1ccc2nc(CCc3ccccc3)oc2c1,inactive
14,CCOc1ccc(CNC(=O)c2cccc(Nc3nc4ccccc4n4nnnc34)c2)cc1OC,inactive
15,Cc1ccc(CCNC(=O)C2CCN(c3nnc(-n4cccc4CNc4ccc(C)cc4)s3)CC2)cc1,inactive
16,CCN(CC)CCNC(=O)CN1N=C(c2ccc(OC)cc2)CCC1=O,inactive
17,Cc1ccc(C)c(N2CCN(CCCNC(=O)Nc3ccc(Cl)cc3)CC2)c1,inactive
18,CCOc1cc(C2c3c(-c4ccc(Br)cc4)n[nH]c3C(=O)N2c2ccc(Cl)cc2)ccc1O (stereo not given),inactive
19,CC1=C(C(=O)N2CCN(c3cccc(C(F)(F)F)c3)CC2)C2(CCCCC2)OC1=O,inactive
20,CCOC(=O)c1c(NC(=O)/C=C/c2ccc(OC)cc2)sc2c1CCC(C)C2 (stereo not given),inactive
